# Reference: article PMC12864922, “TDP-43 directly inhibits mRNA accumulation in neurites through modulation of mRNA stability”
# The full ranking holds about 9,900 sequences; the median of “r (bound/input frequency ratio)” is about 0.7, and the highest 2% start at about 6.5. This is one part of a sample in which the highest values are shown more often than they occur.
# B1: ENSMUSG00000061578.1482|Ksr2 (ssRNA)
# RNA: GGGAGUUCUACAGUCCGACGAUCGCUUCGAUAUCCGCAUGCUAGAUGGGUAGGUGGGUGGAUGCAUAGGCAAGUAGAUGAAUGAAUAUGUGGGUAGAAGGGUGAGUGGGUGGAUGAAUGGAUGGAUAGGUUGGUAGGUUAAUGUAUUCGUGGAUGGGUGAAUGGAUGGAUGGAUAGAUAGAUGGGAAGGUGGAUGGACAGAUGGAUGGAUGGAUAGAUAGAUGGACAGGUGGUUGGUGGAUAAAUGAGUGAAUGAUUAUGUUGAUAGAUAUGUGGGUAGGCUGAAUGGGUGAAUGGAUAGAUCCUCUUGCGGUCGCACUAGUGUGGAAUUCUCGGGUGUCAAGG
# B2: ENSMUSG00000061578.1479|Ksr2 (ssRNA)
# RNA: GGGAGUUCUACAGUCCGACGAUCGCUUCGAUAUCCGCAUGCUAUGAAUGAAUGGAUGAAUGGAUGGGUAGGUGGGUGGAUGCAUAGGCAAGUAGAUGAAUGAAUAUGUGGGUAGAAGGGUGAGUGGGUGGAUGAAUGGAUGGAUAGGUUGGUAGGUUAAUGUAUUCGUGGAUGGGUGAAUGGAUGGAUGGAUAGAUAGAUGGGAAGGUGGAUGGACAGAUGGAUGGAUGGAUAGAUAGAUGGACAGGUGGUUGGUGGAUAAAUGAGUGAAUGAUUAUGUUGAUAGAUAUGUGGGUAGGCUGAACUCUUGCGGUCGCACUAGUGUGGAAUUCUCGGGUGUCAAGG
# B3: ENSMUSG00000061578.1480|Ksr2 (ssRNA)
# RNA: GGGAGUUCUACAGUCCGACGAUCGCUUCGAUAUCCGCAUGCUAAAUGGAUGAAUGGAUGGGUAGGUGGGUGGAUGCAUAGGCAAGUAGAUGAAUGAAUAUGUGGGUAGAAGGGUGAGUGGGUGGAUGAAUGGAUGGAUAGGUUGGUAGGUUAAUGUAUUCGUGGAUGGGUGAAUGGAUGGAUGGAUAGAUAGAUGGGAAGGUGGAUGGACAGAUGGAUGGAUGGAUAGAUAGAUGGACAGGUGGUUGGUGGAUAAAUGAGUGAAUGAUUAUGUUGAUAGAUAUGUGGGUAGGCUGAAUGGGUGCUCUUGCGGUCGCACUAGUGUGGAAUUCUCGGGUGUCAAGG
# B4: ENSMUSG00000061578.1484|Ksr2 (ssRNA)
# RNA: GGGAGUUCUACAGUCCGACGAUCGCUUCGAUAUCCGCAUGCUAGGUGGAUGCAUAGGCAAGUAGAUGAAUGAAUAUGUGGGUAGAAGGGUGAGUGGGUGGAUGAAUGGAUGGAUAGGUUGGUAGGUUAAUGUAUUCGUGGAUGGGUGAAUGGAUGGAUGGAUAGAUAGAUGGGAAGGUGGAUGGACAGAUGGAUGGAUGGAUAGAUAGAUGGACAGGUGGUUGGUGGAUAAAUGAGUGAAUGAUUAUGUUGAUAGAUAUGUGGGUAGGCUGAAUGGGUGAAUGGAUAGAUCGAUGACUGGAUGCUCUUGCGGUCGCACUAGUGUGGAAUUCUCGGGUGUCAAGG
# B5: ENSMUSG00000061578.1483|Ksr2 (ssRNA)
# RNA: GGGAGUUCUACAGUCCGACGAUCGCUUCGAUAUCCGCAUGCUAUAGGUGGGUGGAUGCAUAGGCAAGUAGAUGAAUGAAUAUGUGGGUAGAAGGGUGAGUGGGUGGAUGAAUGGAUGGAUAGGUUGGUAGGUUAAUGUAUUCGUGGAUGGGUGAAUGGAUGGAUGGAUAGAUAGAUGGGAAGGUGGAUGGACAGAUGGAUGGAUGGAUAGAUAGAUGGACAGGUGGUUGGUGGAUAAAUGAGUGAAUGAUUAUGUUGAUAGAUAUGUGGGUAGGCUGAAUGGGUGAAUGGAUAGAUCGAUGACCUCUUGCGGUCGCACUAGUGUGGAAUUCUCGGGUGUCAAGG
# B6: ENSMUSG00000061578.1486|Ksr2 (ssRNA)
# RNA: GGGAGUUCUACAGUCCGACGAUCGCUUCGAUAUCCGCAUGCUAGGCAAGUAGAUGAAUGAAUAUGUGGGUAGAAGGGUGAGUGGGUGGAUGAAUGGAUGGAUAGGUUGGUAGGUUAAUGUAUUCGUGGAUGGGUGAAUGGAUGGAUGGAUAGAUAGAUGGGAAGGUGGAUGGACAGAUGGAUGGAUGGAUAGAUAGAUGGACAGGUGGUUGGUGGAUAAAUGAGUGAAUGAUUAUGUUGAUAGAUAUGUGGGUAGGCUGAAUGGGUGAAUGGAUAGAUCGAUGACUGGAUGGAGGGUGGGUGACUCUUGCGGUCGCACUAGUGUGGAAUUCUCGGGUGUCAAGG
# B7: ENSMUSG00000061578.1481|Ksr2 (ssRNA)
# RNA: GGGAGUUCUACAGUCCGACGAUCGCUUCGAUAUCCGCAUGCUAUGAAUGGAUGGGUAGGUGGGUGGAUGCAUAGGCAAGUAGAUGAAUGAAUAUGUGGGUAGAAGGGUGAGUGGGUGGAUGAAUGGAUGGAUAGGUUGGUAGGUUAAUGUAUUCGUGGAUGGGUGAAUGGAUGGAUGGAUAGAUAGAUGGGAAGGUGGAUGGACAGAUGGAUGGAUGGAUAGAUAGAUGGACAGGUGGUUGGUGGAUAAAUGAGUGAAUGAUUAUGUUGAUAGAUAUGUGGGUAGGCUGAAUGGGUGAAUGGACUCUUGCGGUCGCACUAGUGUGGAAUUCUCGGGUGUCAAGG
# B8: ENSMUSG00000061578.1485|Ksr2 (ssRNA)
# RNA: GGGAGUUCUACAGUCCGACGAUCGCUUCGAUAUCCGCAUGCUAUGCAUAGGCAAGUAGAUGAAUGAAUAUGUGGGUAGAAGGGUGAGUGGGUGGAUGAAUGGAUGGAUAGGUUGGUAGGUUAAUGUAUUCGUGGAUGGGUGAAUGGAUGGAUGGAUAGAUAGAUGGGAAGGUGGAUGGACAGAUGGAUGGAUGGAUAGAUAGAUGGACAGGUGGUUGGUGGAUAAAUGAGUGAAUGAUUAUGUUGAUAGAUAUGUGGGUAGGCUGAAUGGGUGAAUGGAUAGAUCGAUGACUGGAUGGAGGGUCUCUUGCGGUCGCACUAGUGUGGAAUUCUCGGGUGUCAAGG
# B9: ENSMUSG00000061578.1478|Ksr2 (ssRNA)
# RNA: GGGAGUUCUACAGUCCGACGAUCGCUUCGAUAUCCGCAUGCUAGAUUUGUGAAUGAAUGGAUGAAUGGAUGGGUAGGUGGGUGGAUGCAUAGGCAAGUAGAUGAAUGAAUAUGUGGGUAGAAGGGUGAGUGGGUGGAUGAAUGGAUGGAUAGGUUGGUAGGUUAAUGUAUUCGUGGAUGGGUGAAUGGAUGGAUGGAUAGAUAGAUGGGAAGGUGGAUGGACAGAUGGAUGGAUGGAUAGAUAGAUGGACAGGUGGUUGGUGGAUAAAUGAGUGAAUGAUUAUGUUGAUAGAUAUGUGGGUAGCUCUUGCGGUCGCACUAGUGUGGAAUUCUCGGGUGUCAAGG
# B10: ENSMUSG00000028439.39|Fam219a|34:40 (ssRNA)
# RNA: GGGAGUUCUACAGUCCGACGAUCGCUUCGAUAUCCGCAUGCUACAUUGCUUCCUCCUAUGGUAGGACGUGUACCUCACACACAUCAAGGAGCCGGAGAAACCAAAACCGGGUCUGUCUCCAGCCCCGGGGCUGAGGAGGGGUGGGCACUGUUUGUUCGGUUACUUGGGGGGAACCACACCCAAGCACCCUGCCACCUCUCCUAUAGCUGCAGUCAGGGGGGCAGCACUGAAGGCCAGGAGGCCAAAUGUAAGCGUUGGGUGAAGGGAUCACAGGGCCGGAAGGUUGGCCCCAGCCAGUGAAGCCUCUUGCGGUCGCACUAGUGUGGAAUUCUCGGGUGUCAAGG
# B11: ENSMUSG00000043670.69|Diras1|133:138 (ssRNA)
# RNA: GGGAGUUCUACAGUCCGACGAUCGCUUCGAUAUCCGCAUGCUACCAUUCUAUCUGCACCCCACAACCACACACUGGAGGUUUGAUCCCUGUGGAUCUGAAAACAGGGACCUGGCUAAGGAACUGCUCAUCCCAGUCAGGCCCAGAGAGGUUACCUUGCCUCUCCAUCUCUGUCCCACACACCCCAGCCAUGCCCACUGUCCCUGUCCCUCACAUUCUAUCACUGUGACCUCUGGGGAGUGCCCAUUGACCUCAUCUUCCUUCACUAAUAUCUUAUUUCUUUCACCUGAUCCUGUCCUUUCCCCCUCUUGCGGUCGCACUAGUGUGGAAUUCUCGGGUGUCAAGG
# B12: ENSMUSG00000028439.112|Fam219a (ssRNA)
# RNA: GGGAGUUCUACAGUCCGACGAUCGCUUCGAUAUCCGCAUGCUACAAAGGGAUACUGUCUCUCCAUUAGAUAACUCCUUCCACUGUCUCCCUCCCCCGCUUUCUUACUUUCUGAGGGUUGGGAAGGUAAGAUGGGCCUUAGAGAGAAGCCAGGUUUGGGGAUGGUAUGACCUGUUCUCACCGGUCUCUAACCAGUGCAUCUGUCUCUCUGCCUCAUCCCCACACCGCCCUGCCACCCCCAGUCUUCUGUCUAUUGGUUCCAGGCUGGAAGCAAGAGAUAAGGCUGGCCUCCUGUGCCCCAUUGCCUCUUGCGGUCGCACUAGUGUGGAAUUCUCGGGUGUCAAGG
# B13: ENSMUSG00000032194.3|Kank2 (ssRNA)
# RNA: GGGAGUUCUACAGUCCGACGAUCGCUUCGAUAUCCGCAUGCUAUCAGACUACGAGAGUCCGGCUUCGUCUUCAGCCGAGGAGUGAAUACAGGGAGGAGCCAGUGAGUCCCCCAGGACCCACCAGCCACAAGCCACGCAUCAAACCGUCCCUCCUCCAUCCCUCUGUCCCAUUCUGCCUCGGCAUUCCUCAGCCCCUGAACUUCCCUGAGGGAGCCCUGACAUCUACCAGGCUCAAGCUCCUGGAAGCCUUUCCCAGCACCCUGGGUUCAAAGCCAGAAAGCCAAGCUACAUUCUCCUCCCAGUCUCUUGCGGUCGCACUAGUGUGGAAUUCUCGGGUGUCAAGG
# Biological target: TDP-43 (Homo sapiens, UniProt Q13148 1-414)
# Sequence (Q13148 whole entry): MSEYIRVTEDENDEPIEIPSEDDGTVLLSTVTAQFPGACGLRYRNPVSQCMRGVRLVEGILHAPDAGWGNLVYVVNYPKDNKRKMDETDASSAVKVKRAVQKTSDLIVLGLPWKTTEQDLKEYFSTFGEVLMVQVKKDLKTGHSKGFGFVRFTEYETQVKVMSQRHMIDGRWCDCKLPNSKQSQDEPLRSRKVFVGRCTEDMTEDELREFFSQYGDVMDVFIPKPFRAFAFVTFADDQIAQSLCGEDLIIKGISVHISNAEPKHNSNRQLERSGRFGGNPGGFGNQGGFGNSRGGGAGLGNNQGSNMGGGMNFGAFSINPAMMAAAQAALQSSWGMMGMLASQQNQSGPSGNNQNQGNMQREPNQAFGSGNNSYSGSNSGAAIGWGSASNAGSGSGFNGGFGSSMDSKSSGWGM
# Assay: RNA Bind-n-Seq with designed 260-mer pool; 25 mM Tris-HCl, 150 mM KCl, 3 mM MgCl2, BSA (printed 500 mg/mL), 20 units/mL SUPERase IN; pH not stated; 500 nM RNA pool, 1 h, 4 C; TDP-43 5, 50, 500 nM; high values mean tight binding
# Conditions: protein: recombinant; tags: SBP (GST cleaved off with PreScission; pGEX-GST-SBP)
# Summary of the method: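 The incubation lasted 1 h at 4 °C and used 500 nM of an in vitro-transcribed 260-nt 3′ UTR oligo pool with recombinant SBP-tagged TDP-43 at 5, 50 or 500 nM immobilized on streptavidin beads. It took place in 25 mM Tris-HCl, 150 mM KCl, 3 mM MgCl2, BSA and SUPERase IN. Bound RNA was washed, eluted with biotin, converted to cDNA, PCR-amplified and sequenced to give R, each oligo's normalized abundance in the bound sample divided by that in input. Two independent protein batches provided the duplicates.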
row,Binder,binding signal
1,B1,7 R (bound/input frequency ratio)
2,B2,5.48 R (bound/input frequency ratio)
3,B3,7.65 R (bound/input frequency ratio)
4,B4,6.89 R (bound/input frequency ratio)
5,B5,4.53 R (bound/input frequency ratio)
6,B6,5.39 R (bound/input frequency ratio)
7,B7,5.98 R (bound/input frequency ratio)
8,B8,5.62 R (bound/input frequency ratio)
9,B9,4.77 R (bound/input frequency ratio)
10,B10,1.29 R (bound/input frequency ratio)
11,B11,2.03 R (bound/input frequency ratio)
12,B12,0.71 R (bound/input frequency ratio)
13,B13,1.4 R (bound/input frequency ratio)
